From PubChem BioAssay
CYP2C19 act: human CYP2C19 activators, primary screen, biochemical, luminescence | Cytochrome P450 2C19 (Homo sapiens), P33261 | recombinant CYP2C19, luciferin-H EGE luminescence; stronger effect = higher value; 0 = fully inhibited enzyme, 1 = untreated enzyme | activation factor at 5 µM | 96,000 tested, under 10 active;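 active means activation factor of at least 2 at 5 µM in the primary screen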;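 further: 0 = wells with 2.5 mM tranylcypromine and 1 = vehicle-only wells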
CYP2C9 act: human CYP2C9 activators, primary screen, biochemical, luminescence | Cytochrome P450 2C9 (Homo sapiens), P11712 | recombinant CYP2C9, luciferin-H conversion; stronger effect = higher value; factor 1 = untreated enzyme, 0 = blocked | activation factor at 5 µM | 96,000 tested, 1.4% active | AID 1024, 2008;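 active means activation factor of 2 or more for CYP2C9 at a 5 µM dose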;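 further: 0 = sulfaphenazole-blocked wells and 1 = vehicle-only wells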
Target sequence (P11712 whole entry, looked up): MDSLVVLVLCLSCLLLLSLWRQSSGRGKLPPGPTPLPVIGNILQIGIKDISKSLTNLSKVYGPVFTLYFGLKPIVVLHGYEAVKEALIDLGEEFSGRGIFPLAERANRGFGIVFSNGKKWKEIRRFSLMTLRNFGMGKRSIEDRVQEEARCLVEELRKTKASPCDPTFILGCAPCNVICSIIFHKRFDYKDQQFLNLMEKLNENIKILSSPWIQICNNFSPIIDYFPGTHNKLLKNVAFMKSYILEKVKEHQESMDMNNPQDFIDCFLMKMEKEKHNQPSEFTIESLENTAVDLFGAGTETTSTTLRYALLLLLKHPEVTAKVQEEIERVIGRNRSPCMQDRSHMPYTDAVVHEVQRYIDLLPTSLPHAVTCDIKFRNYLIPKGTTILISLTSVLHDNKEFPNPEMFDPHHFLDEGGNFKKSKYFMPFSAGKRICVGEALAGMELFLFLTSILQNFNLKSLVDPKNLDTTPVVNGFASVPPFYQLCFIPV
CYP2C9 inhib: blockers of cytochrome P450 2C9 activity – biochemical, luminescence, ADME assay, primary screen; CYP2C9 Supersomes, luciferin-H conversion; 96,000 tested, 20% active; P11712; inhibition, % at 5 µM;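 active means blocking of liver enzyme CYP2C9 beyond about 50% at 5 µM, limit read from the data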
CYP2C19 inhib: blockers of cytochrome P450 2C19 activity – biochemical, luminescence, ADME assay, primary screen. P33261. CYP2C19 Supersomes, luciferin-H EGE luminescence, 30 min. inhibition, % at 5 µM. 96,000 tested, 21% active;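 active means CYP2C19 inhibition above a set limit at 5 µM in the primary screen, cut at about 50% in these data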;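 further: plate controls were negative control wells for no effect and 2.5 mM tranylcypromine positive control for full effect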
PostGolgi yeast: phenotypic screen on post-Golgi transport, primary screen; post-Golgi transport phenotypic cell assay; inhibition, % at 10 µM; 98,000 tested, 0.9% active; AID 739, 2007;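 further: yeast cells grown in 1536-well plates; yeast grown about 18 h at 30C before absorbance read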
PostGolgi ctrl: growth inhibition of yeast control strain, primary screen, counter-screen for post-Golgi transport modulator project | 98,000 tested, 5% active | efflux-deficient yeast background strain, growth absorbance A615, 16 h | inhibition, % at 10 µM
* marks the source's active call; other numbers are inactive results; · = not tested or not shown. In the library only some 32% were active in any assay of this set; here they are far more common. Unless noted, no stated cut-off is given here; in the data, active means inhibition above about 30%; inactive means the rest.

SMILES	CYP2C19 act	CYP2C9 act	CYP2C9 inhib	CYP2C19 inhib	PostGolgi yeast	PostGolgi ctrl
O=C(COC(=O)c1cc(S(=O)(=O)N2CCOCC2)ccc1O)NCC1CCCO1 (configuration not stated)	1	0.9	8	5	-5	3
O=C(CCn1cccc1)NCc1ccc2c(c1)OCO2	0.7	1	0	26	11	1
CCOC(=O)CSc1nnc(CNC(=O)Cc2ccccc2)n1C	1.1	1.1	-12	-12	-2	-5
CCOC(=O)c1c(-c2ccc(C)o2)csc1NC(=O)COC(=O)c1ccc(NC(N)=O)cc1	0.9	0.1	91*	11	-7	0
COc1ccc(C(=O)O/N=C(\C)c2ccccc2)cc1	0.5	0.1	88*	52*	-8	4
CCc1n[nH]c2c1C(=O)CC(C)(C)C2	0.9	1	-4	12	11	23
COCCOC(=O)c1[nH]c2c(c1C)C(=O)CC(c1cc(OC)ccc1OC)C2 (configuration not stated)	0.9	0.4	59*	8	0	3
COc1ccc(S(=O)(=O)NCc2ccccn2)cc1	0.7	0.9	12	32	-6	-6
CCOc1ccc(NC2c3ccccc3C(=O)N2Cc2ccco2)cc1 (configuration not stated)	0.8	0.3	74*	23	7	6
C=CCN1C(=O)C(CC(=O)Nc2ccccc2)SC1=Nc1c(C)n(C)n(-c2ccccc2)c1=O (configuration not stated)	0.7	0.6	41	26	13	10
CN(C)c1nc(NCc2ccccc2)nc(Oc2ccc(=O)[nH]n2)n1	0.4	0.9	14	60*	-6	-3
COc1ccc(-n2nc(C(=O)NCC(=O)NCc3ccco3)c3ccccc3c2=O)cc1Cl	1	0.6	36	-2	-2	-9
CCn1c(SCc2nc(-c3ccccc3)no2)nc2ccccc21	0.1	1	-2	88*	-9	22
O=c1c([N+](=O)[O-])c(N2CCCCCC2)c2ccccc2n1-c1ccccc1	1	0.9	7	0	-7	16
COc1ccc(NC(=O)CSc2nc3c(c(=O)n2-c2ccccc2)SCC3)c(OC)c1	1.1	1	-3	-9	-4	15
CCOc1cc(N2CCOCC2)c(OCC)cc1NC(=O)COc1ncnc2ccc(Br)cc12	1	1	2	-4	-8	-3
CN(C1CCCCC1)S(=O)(=O)c1ccc(Cl)c(C(=O)O)c1	0.9	0.9	7	5	4	27
CCCCOC(=O)c1ccc(-c2ccc(/C=N/NC(=S)NCC)o2)cc1	0.9	0.8	24	14	-10	-4
Cc1cc(Nc2ccccc2)nc(-c2ccccc2O)n1	1.2	1	5	-18	17	37*
O=C1OCCC1S(=O)(=O)c1ccc2ccccc2c1 (configuration not stated)	0.7	5*	-402	32	3	8
C=CCn1c(Cc2cccs2)nnc1SCC(=O)Nc1ccc(OC)cc1	0.8	0.8	23	21	-4	7
O=C(NCC1COc2ccccc2O1)C1CCCN(S(=O)(=O)c2cnc[nH]2)C1 (configuration not stated)	0.1	0.5	50*	90*	·	·
COc1cc(C(=O)N(Cc2cccnc2)Cc2cc3cc4c(cc3[nH]c2=O)OCCO4)cc(OC)c1OC	1	0.6	44	1	-6	15
Brc1ccccc1-c1nnc(CSc2nnnn2-c2ccccc2)o1	0.1	0.6	42	92*	3	28
CC(C)CCn1c(Sc2nc3ccccc3s2)nc2c1c(=O)[nH]c(=O)n2C	0.9	0.7	35	13	-6	33*
SMILES	CYP2C19 act	CYP2C9 act	CYP2C9 inhib	CYP2C19 inhib	PostGolgi yeast	PostGolgi ctrl
O=C1CC(c2ccccc2)=Nc2ccccc2N1	0.8	1	2	19	3	0
COC(=O)c1cccc(NC(=O)Cn2cnc3c2c(=O)n(C)c(=O)n3C)c1	0.8	0.4	61*	18	·	·
O=C(COC(=O)Cc1cccs1)Nc1ccccc1	0.3	0.7	29	69*	2	-3
CCC(NC(=O)NCc1ccc2c(c1)OCO2)(C(F)(F)F)C(F)(F)F	0.1	0.5	52*	86*	7	3
COc1cccc(N(CC(=O)NCc2cccnc2)S(C)(=O)=O)c1	0.6	0.9	11	44	-2	-2
COC(=O)c1cc(=O)n(Cc2cccs2)c(=NCc2cccs2)s1	0.9	0.9	7	5	9	31*
COc1cc(C(=O)Oc2ccccc2N)cc(OC)c1OC	0.6	0.3	68*	43	-1	-9
COc1ccccc1NC(=O)CN1C(=O)C(C)Oc2ccccc21 (configuration not stated)	0.2	0.4	61*	85*	-4	-3
CCOC(=O)c1ccc(CC(=O)c2ccc(O)cc2O)o1	0.5	0.6	41	47	-11	-1
CN1Cc2c(N3CCOCC3)nc(SCc3ccccc3)c(C#N)c2CC1(C)C	0.6	0.1	91*	41	-3	20
CC(C)c1ccc(-c2c(C#N)c(N)nc(SCC(=O)N3CCCCC3)c2C#N)cc1	0.8	0.5	46	21	-7	0
CC(C)(C)c1ccccc1OCCOCCSc1ncccn1	1.4	1.2	-18	-35	-7	3
CC(=O)NC(CCS(C)(=O)=O)C(=O)Nc1cccc(C(C)=O)c1 (configuration not stated)	1	1	-4	-3	3	-6
COCCN(CCOC)Cc1cc(=O)oc2cc3c(cc12)CCC3	0.2	0.5	49	77*	-9	-6
C/C(Cn1nc([N+](=O)[O-])cc1C)=N\NC(=O)c1ccc(C(C)(C)C)cc1	0.8	0.6	38	21	1	9
O=C(CN1C(=O)c2ccccc2S1(=O)=O)NCCSCc1ccco1	1	0.7	26	3	-21	-1
Cc1cc(C)nc(SCC(=O)N/N=C\c2sccc2C)n1	0.4	0.8	20	55*	9	4
CC(C)(C)N1CC(COc2ccccc2)OC1=O (configuration not stated)	0.3	0.8	19	71*	10	9
CCOC(=O)N1CCN(C(=O)CN(c2cccc(C(F)(F)F)c2)S(=O)(=O)c2ccccc2)CC1	0.8	0.6	36	22	-4	9
